# Screening results deposited in PubChem BioAssay by National Center for Advancing Translational Sciences (NCATS).
# Most compounds without a hit are left out; they make up all but 6.6% or so of the library.
# KB-V1 cytotox: KB-V1 MDR subline cytotoxicity | KB-V1 MDR cells viability, CellTiter-Glo, 72 h | Potency, µM (titrated, usually from 46.1 µM), usual class: cytotoxic | 3.4% of 400,000 active; note: % is set by controls: 0 for no effect and ±100 for the full control effect; nearly all actives have a fitted effect of over 60% in size
#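 Cells of the MDR subline KB-V1 are plated, dosed with compound at multiple concentrations, and incubated 72 h at 37 degrees C; CellTiter-Glo is then added and luminescence read after 10 min.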
# KB-3-1 tox: kills parental KB-3-1 adenocarcinoma cells. KB-3-1 viability, CellTiter-Glo ATP luminescence, 72 h. Potency, µM (series often up to 46.1 µM), most hits filed as cytotoxic. 1.4% of 400,000 active. AID 1347075; note: % is set by controls: 0 for no effect and ±100 for the full control effect; nearly all actives have a fitted effect of over 60% in size
#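 Cells are dispensed, compounds pinned in, plates held at 37 °C for 72 h, then CellTiter-Glo is added and luminescence read after 10 minutes. Cell line: parental KB-3-1 in phenol-red-free DMEM, 10% FBS.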
# TGFb inhibitor: inhibitors of TGF-b signaling | 1.2% of 410,000 active | AID 588855 | HepG2 CAGA-GFP TGF-b/SMAD3 reporter, GFP fluorescence, 18 h; TGF-beta stimulated, 500 pg/mL final | Potency, µM (top dose mostly 46.1 µM), without a hit: at the highest dose activity, negative = inhibition, actives largely listed as inhibitors; note: % is set by controls: 0 for no effect and ±100 for the full control effect; nearly all actives have a fitted effect of over 65% in size
#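 HEPG2 CAGA-GFP cells (1000/well, DMEM with 1% FBS) were pre-incubated 2 h at 37 degrees C, given compound by pin tool, then stimulated with TGF-beta at 500 pg/mL final for 18 h before per-cell GFP fluorescence imaging.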
# HepG2 tox: kills HepG2 cells in TGF-b inhibitor counter-screen | HepG2 CAGA-GFP viability, ATP luminescence, 18 h | Potency, µM (highest dose often 46.1 µM), inactives show at the highest dose activity change, negative = cytotoxicity, hits mostly cytotoxic | 0.76% of 410,000 active
#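 HepG2 CAGA-GFP cells (1000/well, DMEM with 1% FBS) received compound, then TGF-beta at 500 pg/mL final, and were incubated 18 hours at 37 degrees C. Viability was read by CellTiter-Glo luminescence. Media-only wells were set as complete cell-killing and DMSO as no toxicity.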
# HT1080 IDH1KD tx: HT-1080 IDH1 knockdown cell toxicity (counter line) | HT-1080 IDH1 knockdown viability, ATP luminescence, 48 h | Potency, µM (titrated, usually from 46.1 µM), for inactives: at the top dose activity, negative = toxicity, usual class: cytotoxic | 2% of 360,000 active | AID 686971;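 note: 0% = DMSO wells and -100% = cell-free medium wells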
#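 Cytotoxicity counter-line: IDH1KD HT-1080, 48 h, CellTiter-Glo. Curves classed by r2, magnitude and activity.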
# HT1080-NT tox: kills 2HG-producing HT-1080-NT fibrosarcoma cells; AID 686970; Potency, µM (top dose mostly 46.1 µM), for inactives: at the highest dose activity, negative = less viability, actives largely listed as cytotoxic; HT-1080-NT fibrosarcoma viability, CellTiter-Glo ATP luminescence, 48 h; 1.6% of 360,000 active;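 note: NT is the 2HG producing partner of a matched IDH1 knockdown line; 0% = DMSO-treated cells and -100% = media-only wells without cells; nearly all actives have a fitted effect of over 55% in size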
#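 750 cells/well, RPMI + 5% FBS; 2 h settle, compound pin-transfer, 48 h at 37 degrees C. CellTiter-Glo 10 min RT, luminescence. Normalized to DMSO and media-only wells.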
# * marks the source's active call; other numbers are inactive results; i = inactive; ? = inconclusive; · = no result given; [ ] = another dose, or the depositor's remark. Calls come from the whole dose curve; as a rule, active = well fitted curve in the direction sought with a large enough effect; inconclusive = small, poorly fitted or top-dose-only effect, or another doubt; inactive = no such curve, though single readings can be large; an effect the other way counts as inactive or inconclusive. Potency is the fitted concentration of half-maximal effect.
SMILES,KB-V1 cytotox,KB-3-1 tox,TGFb inhibitor,HepG2 tox,HT1080 IDH1KD tx,HT1080-NT tox
CN(C)P(=O)(Nc1cccc2ccccc12)Nc1cccc2ccccc12,11.6µM*,i,-17.5%,-30.5%,0.5%,1.4%
CC(C)N(C(=O)[C@H]1CC(CC(=O)NCc2cccc(C(F)(F)F)c2)C(=O)N2CCc3c([nH]c4ccccc34)[C@]12C)C(C)C (some centres undefined),i,i,12.6µM*,-91.9%,1.6%,1.2%
Cc1ccc(S(=O)(=O)NCCC(=O)Nc2ccc(Cl)c(Cl)c2)cc1,14.6µM*,?,-17.8%,-6.6%,?,-22.2%
NNc1ncnc2scc(-c3ccc(Cl)cc3)c12,?,16.4µM*,-39.2%,-30.3%,2.2%,-3.0%
CC(=O)c1ccc(N2CCN(C(=O)c3cc4c(s3)-c3ccccc3OC4)CC2)cc1,16.4µM*,i,13.3%,1.5%,·,·
Cc1ccc(C(=O)N2CC3(C(C)C)CN(C(=O)c4ccc(C)cc4)CC(C(C)C)(C2)C3=O)cc1,i,i,11.1%,-6.0%,7.2%,6.0%
Cc1cc(NC(=O)Cc2ccccc2)cc(-c2nc3ccccc3o2)c1O,i,i,2.1%,-0.3%,·,·
O=C(NC1CCCCC1)C(c1ccncc1)N(Cc1ccccc1)C(=O)c1ccc(-c2ccccc2)[nH]1 (centres undefined),23.1µM*,?,?,-13.1%,?,?
CC1=C(C(=O)Nc2ccccc2)C(c2ccc(C(=O)O)cc2)n2ncnc2N1 (centres undefined),?,i,-7.2%,-0.6%,·,·
Cc1cc(C)nc(N/N=C/C2=C(N3CCOCC3)C(=C\c3ccc(Cl)cc3)/CC2)n1,i,?,?,-22.0%,-23.5%,-22.8%
Cc1cc(N)n2ncc(-c3ccccc3)c2n1,i,i,-13.1%,-16.1%,-11.2%,-10.2%
Cc1c(-c2ccccc2)n(-c2ccc(Cl)cc2)c2nc3c(c(=O)n(C)c(=O)n3C)n12,i,i,-8.7%,-21.3%,·,·
Cn1c(SCc2ccc(C(C)(C)C)cc2)nnc1C1COc2ccccc2O1 (centres undefined),i,?,22.4µM*,-2.4%,?,-9.0%
CC(=O)NS(=O)(=O)c1ccc(NC(=O)C(C)NS(=O)(=O)/C=C/c2ccccc2)cc1 (centres undefined),i,i,1.4%,1.5%,-0.4%,0.0%
OC(c1ccc(F)c(F)c1)c1nc(-c2cccc(C(F)(F)F)c2)cs1 (centres undefined),i,i,?,20µM*,?,?
Cc1ccc(NC(=O)CN2C(=O)NC3(CCCCCCC3)C2=O)cc1C,23.1µM*,i,-5.2%,-5.9%,-8.2%,-6.3%
Cc1ccc(S(=O)(=O)NCC(=O)NCC(=O)N(C)Cc2ccc3ccccc3c2)cc1C,13µM*,?,?,-42.1%,-13.8%,?
O=C1CC(c2ccc(F)cc2)Sc2ccccc2N1 (centres undefined),i,i,-0.7%,-47.5%,?,-27.7%
COC(=O)Cn1nc(-c2ccc(C)c(S(=O)(=O)N(C)C)c2)c2ccccc2c1=O,18.4µM*,i,0.0%,-22.6%,7.2%,1.7%
O=C(Oc1c(CN2CCOCC2)cc(Cl)c2cccnc12)c1ccccc1Cl,?,?,?,3.55µM*,6.51µM*,?
Cc1ccc(N(C)C(=O)Cn2cc(S(=O)(=O)N3CCCC3)c(S(=O)(=O)N3CCCC3)c2)cc1,i,i,0.6%,1.6%,·,·
CCC(C)NCCOCCOc1ccc(Cl)c2ccccc12 (centres undefined),?,?,?,-51.8%,20.6µM*,16.4µM*
C#C[C@]1(O)CC[C@H]2[C@@H]3CCc4cc(O)ccc4[C@H]3CC[C@@]21C,16.4µM*,?,-13.0%,-3.9%,20.6µM*,9.2µM*
O=C(CN1C(=O)C2C3CCC(C3)C2C1=O)OCC(=O)c1cccc([N+](=O)[O-])c1 (centres undefined),i,i,3.1%,0.6%,1.2%,6.2%
O=C(Nc1ccccc1F)c1ccc([N+](=O)[O-])s1,?,?,?,-67.6%,?,?
SMILES,KB-V1 cytotox,KB-3-1 tox,TGFb inhibitor,HepG2 tox,HT1080 IDH1KD tx,HT1080-NT tox
COC(=O)c1sc2c(c1C)c(=O)n(-c1ccccc1)c(=O)n2CC(=O)Nc1cccc(C)c1,i,i,-10.0%,-3.1%,·,·
Cc1ccc(NC(=O)C2CCCN(S(=O)(=O)c3c(C)n[nH]c3C)C2)cc1C (centres undefined),?,i,-9.0%,-6.1%,·,·
Cc1ccc(-n2nnnc2-c2cccnc2)cc1,i,i,-19.9%,-13.1%,3.0%,-6.9%
Cc1cccn2c(=O)c3cc(C#N)c(=O)n(-c4nnc(SCc5ccccc5F)s4)c3nc12,i,i,-14.2%,-4.9%,·,·
CC(C)Oc1cccc(C(=O)C2CCCN(C(=O)c3cc(C4CC4)[nH]n3)C2)c1 (centres undefined),i,i,1.7%,-4.8%,0.5%,-3.1%
O=C(Nc1ccc(N2CCCC2)c(Cl)c1)c1ccc([N+](=O)[O-])o1,?,?,?,-78.7%,5.8µM*,5.8µM*
C=CCN(CC=C)C(=O)c1cccc(OC2CCN(S(=O)(=O)N(C)C)CC2)c1,i,i,-0.5%,0.4%,-2.2%,-11.9%
CC1CCN(c2ccc(NC(=O)c3ccc([N+](=O)[O-])o3)cc2)CC1,10.3µM*,5.17µM*,?,-85.3%,7.31µM*,16.4µM*
O=C(Cc1ccc(N2CCNC2=O)cc1)N1CCCC(Nc2ccc(F)c(F)c2)C1 (centres undefined),i,7.31µM*,-24.1%,-1.1%,2.91µM*,3.26µM*
O=C(Cn1cc(COc2ccc(Cl)c(Cl)c2)nn1)NS(=O)(=O)c1ccccc1C(F)(F)F,i,i,4.7%,-4.2%,19.2%,25.1%
O=C(CN1C(=O)NC2(CCCCCC2)C1=O)N1CCC(Cc2ccccc2)CC1,18.4µM*,?,2.6%,-41.3%,-10.7%,-12.4%
Cc1cccc(OCCSc2nncn2C)c1,i,i,13.1%,6.9%,12.3%,17.9%
Cc1ccc2c(c1)c1c3n2CCN(CCC#N)C3CCC1 (centres undefined),18.4µM*,i,-1.4%,-33.9%,-0.4%,4.3%
COc1ccc(-n2nc([N+](=O)[O-])c(=NCc3ccc4c(c3)OCO4)n2O)cc1,20.6µM*,i,?,-2.6%,-0.8%,-1.6%
C[C@@H]1CN([C@H](C)CO)C(=O)c2cc(C#Cc3ccccc3F)cnc2O[C@@H]1CN(C)S(=O)(=O)c1ccccc1F,i,i,6.7%,1.2%,-4.0%,-0.1%
CC1(C(=O)NCc2ccccc2Br)CCN1Cc1ccc2ccccc2c1 (centres undefined),i,i,?,-37.7%,?,-22.4%
N#CC1=C(N)N2C(=C(C#N)C1c1ccc(Br)cc1)Nc1ccccc12 (centres undefined),i,i,2.82µM*,-43.1%,?,?
O=C1c2ccccc2C(=O)C1c1ccc(Cl)cc1,?,i,10.6%,-3.6%,12.6%,12.1%
CC(=Cc1ccccc1)C(=O)c1ccccc1,i,i,-7.8%,-1.4%,-2.0%,2.0%
